# Assay results as given in ChEMBL document CHEMBL3433997, “St. Jude Leishmania screening dataset” (2016).
# How the values were obtained:
# Format in all cases: functional
# [1] = molecular target: Solute carrier family 2, facilitated glucose transporter member 1 (Homo sapiens) (UniProt P11166); test: ST_JUDE_LEISH: Cytotoxicity at 2uM final concentration against transgenic Leishmania Mexicana promastigotes LmGLUT1 that are glucose transport deficient and complemented with the human glucose transporter GLUT1. Activity is measured by DNA content using SYBR green in vitro
# Chain of Solute carrier family 2, facilitated glucose transporter member 1 (Homo sapiens) (P11166 whole entry): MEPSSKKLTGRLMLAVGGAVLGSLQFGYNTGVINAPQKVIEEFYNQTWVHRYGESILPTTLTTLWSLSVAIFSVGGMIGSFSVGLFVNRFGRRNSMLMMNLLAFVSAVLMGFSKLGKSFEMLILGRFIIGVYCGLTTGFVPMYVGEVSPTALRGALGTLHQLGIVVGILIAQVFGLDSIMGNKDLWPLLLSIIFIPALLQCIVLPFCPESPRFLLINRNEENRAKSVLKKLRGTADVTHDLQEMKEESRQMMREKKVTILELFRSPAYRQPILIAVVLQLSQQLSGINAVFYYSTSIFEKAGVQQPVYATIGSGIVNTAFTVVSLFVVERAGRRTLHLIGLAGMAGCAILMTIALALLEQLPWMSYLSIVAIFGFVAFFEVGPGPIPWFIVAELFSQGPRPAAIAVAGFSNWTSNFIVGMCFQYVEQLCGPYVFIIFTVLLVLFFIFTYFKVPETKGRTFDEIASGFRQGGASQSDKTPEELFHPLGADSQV
# [2] = molecular target: Hexose transporter 1 (Plasmodium falciparum) (UniProt O97467); test: ST_JUDE_LEISH: Cytotoxicity at 2uM final concentration against transgenic Leishmania Mexicana promastigotes LmPfHT that are glucose transport deficient and complemented with the Plasmodium falciparum hexose transporter. Activity is measured by DNA content using SYBR green in vitro
# [3] = molecular target: Glucose transporter (Leishmania mexicana) (UniProt O61059); test: ST_JUDE_LEISH: Cytotoxicity at 2uM final concentration against transgenic Leishmania Mexicana promastigotes LmGT2 that are glucose transport deficient and complemented with the L. Mexicana glucose transporter 2. Activity is measured by DNA content using SYBR green in vitro
SMILES,inhibition [1],inhibition [2],inhibition [3]
CN(C)c1ccc2c(c1)Sc1cc(N(C)C)ccc1N2C(=O)CCCC(=O)O,5.15%,1.94%,-0.96%
CC(C)(C)Nc1cc(C2CC2)nc(-c2ccccn2)n1,2.01%,4.26%,3.05%
Cc1noc(C)c1-c1cccc(CNCc2cccc(-c3cccc(-c4nc5cc(C(F)(F)F)ccc5[nH]4)c3)c2)c1,0.14%,1.85%,0.61%
CNC(=O)c1cnc(Nc2ccc(OCC(O)CN(C)C)cc2)nc1Nc1cccc(OC(C)C)c1 (stereo unspecified),2.84%,-0.45%,1.38%
Cc1nc2ccccc2c(=O)n1/N=C/c1ccccc1[N+](=O)[O-],3%,1.45%,2.65%
Cc1nc(O)c2c(ccc3ccc(CNc4ccc(C(=O)N[C@@H](CCC(=O)O)C(=O)O)cc4)cc32)n1,0.64%,2.36%,1.05%
COc1cc2nc(N3CCC(CCCC4CCNCC4)CC3)nc(NCc3ccccn3)c2cc1OC,73.5%,68.6%,57.1%
CCN(CC)/C(=N/C(=N)Nc1ccc(Cl)cc1)NCCCCCCCCN/C(=N\C(=N)Nc1ccc(Cl)cc1)N(CC)CC,0.33%,-0.74%,-0.07%
Cc1c(CNCCCNc2cc(=O)c3ccccc3[nH]2)sc(C(F)=C(F)F)c1Br,6.84%,5.03%,5.8%
CN(C)CCn1c(=N)n(CC(O)c2ccc(Cl)c(Cl)c2)c2ccccc21 (stereo unspecified),6.31%,4.53%,5.49%
COc1ccc(Nc2nccc(-c3ccc4ccnc(NCCCCN)c4c3)n2)cc1,-0.78%,-1.84%,-4.14%
CN(c1ccc(F)cc1)S(=O)(=O)c1ccc(Cl)c(C(=O)Nc2cccc(C#N)c2)c1,4.24%,3.52%,3.65%
CC(C)(C)c1cc(C(=O)Nc2cccnc2)cc(C(=O)Nc2cccnc2)c1,2.58%,1.97%,2.38%
CN1CCC(C(=O)Nc2ccc(-c3cccc(-c4nc5cc(C(F)(F)F)ccc5[nH]4)c3)cc2)CC1,0.78%,2.62%,2.31%
CS(=O)(=O)Nc1cccc(-c2cnc3[nH]cc(-c4ccc(C(=O)O)c(F)c4)c3c2)c1,-2.02%,-1.06%,1.09%
COc1ccc2[nH]c(/C=C/c3cccc4ccc(C)nc34)nc2c1,2.88%,2.44%,0.69%
O=C(CCCCCNC(=O)c1ccc(O)c(-c2ccc(Cl)c(Cl)c2)c1)NCCc1ccc(Cl)c(Cl)c1,-0.22%,0.09%,0.33%
Cc1cc(NC(=O)Nc2cccc(C#N)c2)c2ccccc2n1,4.37%,4.11%,3.04%
COc1cccc(Cc2cnc3nc(N)nc(N)c3c2C)c1,2.99%,1.68%,3.44%
O=C(NCCCN1CCOCC1)c1ccc(-c2cccc(NC(=O)c3ccc(Cl)c(Cl)c3)c2)cc1,2.04%,1.79%,-0.88%
N#Cc1ccc2c(c1)CN(C1CCC(NC(=O)/C=C/c3cc(C(F)(F)F)cc(C(F)(F)F)c3)CC1)CCC2 (stereo unspecified),1.63%,1.36%,0.57%
Cc1nc2c(-n3cc(Cn4ccnc4)c4ccccc43)ncnc2n1-c1ccc(Cl)cc1Cl,0.32%,0.41%,-1%
O=C(Nc1cccc(-c2ccc(-c3nc4cc(C(F)(F)F)ccc4[nH]3)cc2)c1)Nc1ccc(Cl)c(Cl)c1,3.88%,2.8%,1.65%
Cc1nnc(-c2cccc(Nc3ccnc4cc(-c5nccs5)ccc34)c2)o1,11.2%,11.8%,9.75%

SMILES,inhibition [1],inhibition [2],inhibition [3]
OCCOCn1cnc2cnc(N[C@H]3OC[C@H](O)[C@@H](O)[C@@H]3O)nc21,0.99%,2.06%,1.69%
N#Cc1ccc2c(c1)CCN(CCC1CCC(NC(=O)/C=C/c3c[nH]c4c(Br)cccc34)CC1)CC2 (stereo unspecified),16.5%,15.6%,6.85%
CCCC1N=C(N)N=C(N)N1c1ccc(C)c(C)c1 (stereo unspecified),-0.66%,-2.19%,-2.79%
CCN(CC)CCCNC(=O)/C(=C/C=C/c1cc2cc(Cl)c(Cl)cc2[nH]1)OC,7.56%,11.3%,7.84%
C=CCN1CCC(N(Cc2cccc(Oc3ccccc3)c2)C(=O)C(c2ccccc2)c2ccccc2)CC1,-1.05%,-2.14%,-2.94%
Cc1ncccc1C(=O)Nc1cccc(-c2cccc(-c3nc4cccc(C)c4[nH]3)c2)c1,0.36%,1.44%,1.05%
CC(C)COc1ccc(Cl)cc1Cc1nc(-c2nc3cccc(CN4CCN(C)CC4)c3[nH]2)cs1,0.6%,0.77%,0.67%
COc1cc(Nc2nccc(-c3c(-c4cccc(NC(=O)c5c(F)cccc5F)c4)nn4ccccc34)n2)cc(OC)c1OC,20.8%,24.9%,8.03%
Cc1ccc(NC(=O)c2ccc3ncccc3c2)cc1OC1CCN(Cc2ccsc2)C1 (stereo unspecified),3.87%,1.3%,0.48%
COc1ccc(C(=O)NCc2ccc(N)nc2C)cc1Nc1ncc(-c2cccc(N(C)C)c2)cn1,0.19%,-1.36%,1.76%
CCOc1ccc(C=CC(=O)Nc2ccc3nc(N4CCOCC4)cc(C)c3c2)cc1OC,10.1%,9.63%,4.75%
Clc1ccc(C=NNc2ccnc3cc(Cl)ccc23)cc1,0.42%,0.11%,-0.42%
COc1ccc(NC(=O)CCNc2cc(C)nc(NCCc3ccc(F)cc3)n2)cc1,-0.52%,0.39%,-0.01%
COc1ccc2c(Nc3ccc(N4CCN(C)CC4)cc3)cc(C)nc2c1,9.36%,6.21%,4.55%
Cc1noc(C)c1-c1cccc(CNCc2ccc(-c3ccc(-c4nc5cc(F)ccc5[nH]4)s3)cc2)c1,11.2%,10.3%,10.2%
O=C(Nc1ccc(Cl)c(Cl)c1)C1CCC(=O)N1[C@@H](Cc1ccccc1)C(=O)NCCc1ccc(Cl)cc1 (stereo partly specified),0.51%,0.41%,1.43%
COc1cccc(Nc2nc(C)cc(Nc3cccc(C#N)c3)n2)c1,17.5%,19.2%,4.27%
O=C(COc1ccc(C(=O)c2ccccc2)cc1)Nc1nccs1,0.24%,0.43%,-3.28%
Oc1cccc(Nc2ccnc3cc(-c4ccncc4)ccc23)c1,10.6%,9.58%,8.68%
CN1CCN(CC(=O)Nc2cccc(-c3ccc(-c4nc5cc(C(F)(F)F)ccc5[nH]4)cc3)c2)CC1,0.96%,0.81%,1.35%
CCOc1ccc(C(C)NC(=O)C2COc3ccccc3O2)cc1OCC (stereo unspecified),2.23%,1.59%,2.93%
N=C(N)Nc1nc(-c2ccc(NC(=N)N3CCC[C@H]3CN3CCCC3)cc2)cs1,-0.01%,-0.2%,-0.7%
CC(C)(C)OC(=O)NCc1ccc(Nc2nnc(-c3ccc(OCC(=O)NC[C@@H]4CC[C@H]5C[C@@H]4C5(C)C)c([N+](=O)[O-])c3)o2)cc1,2.01%,2.91%,0.68%
Cc1cccc2nc(-c3ccc(-c4ccc(CNCCCN5CCCC5=O)cc4)s3)[nH]c12,2.02%,3.54%,3.25%

SMILES,inhibition [1],inhibition [2],inhibition [3]
O=C(Nc1ccc(OC2CCN(Cc3ccccc3)CC2)c(Cl)c1)c1cccs1,2.31%,4.54%,4.68%
NC1CCN(c2nc(NCCc3ccc(O)cc3)nc(NCc3ccccc3-c3ccccc3)n2)CC1,-0.15%,0.54%,0.38%
CN1CCc2ccc(NC(=O)Nc3ccc(Cl)c(Cl)c3)cc2C1,4.69%,3.67%,3.54%
O=c1nc(NCCCNCc2cc3c(Cl)cc(Cl)cc3[nH]2)[nH]c2ccsc12,81.4%,96.7%,83.9%
COc1ccc2nccc([C@@H](O)CN3CCC(NC(=O)COc4nc(SCc5ccc(F)cc5)nc5c4CCC5)CC3)c2c1,1.06%,0.81%,-3.16%
COc1ccc(NC(=O)/C=C/c2cc(F)cc(C(F)(F)F)c2)cc1OCCN(C(C)C)C(C)C,9.32%,9.92%,6.4%
Cc1nc(C)c(-c2ccc(Cl)cc2Cl)c(O)c1Br,1.43%,0.95%,3.83%
Cn1cnc(CCNC(=O)c2cccc(-c3cccc(-c4nc5cc(C(F)(F)F)ccc5[nH]4)c3)c2)c1,-1.68%,1%,-2.49%
Nc1ncc(Cc2cc(Cl)c(N)c3ncccc23)c(N)n1,2.6%,2.88%,2.91%
COc1ccc(C2N=C(N)N=C(N)N2OCc2ccccc2)cc1OC (stereo unspecified),0.67%,2.45%,2.49%
Cc1cccc(CNc2nccc3[nH]c4ccccc4c23)c1,4.82%,4.77%,1.28%
c1cc(CNC2Cc3ccc(-c4cccs4)cc3C2)cc(-n2ccnc2)c1 (stereo unspecified),3.39%,0.43%,1.86%
COc1ccc(Br)cc1/C=C/C(=O)Nc1ccc(C2CCN(C)CC2)cc1,3.58%,3.16%,4.19%
COc1ccc(CCN(Cc2cccs2)C(=O)c2cc3sccc3n2C)cc1OC,0.3%,0.45%,0.18%
CC(=O)N(C)c1ccc(C(=O)Nc2cccc(-c3cccc(-c4nc5cc(C(F)(F)F)ccc5[nH]4)c3)c2)cc1,8.18%,7.82%,5.77%
Cc1n[nH]c2cc(Nc3ccnc(Nc4ccc(CN5CCOCC5)cc4)n3)ccc12,12.7%,9.89%,14.2%
Cc1ccc(O)cc1Nc1ccnc2ccc(-c3cccc(CN(C)C)c3)cc12,0.24%,-2.77%,0.73%
O=C(NCCc1ccccc1)N(Cc1ccccc1-c1cccc(CNC2CCCC2)c1)C1CCN(Cc2ccccc2)CC1,8.2%,4.49%,6.22%
Cc1nc(N)nc(N)c1CCCOc1ccc(Br)cc1,6.19%,4.15%,-1.62%
FC(F)(F)c1ccc(Nc2nnnc3ccccc23)cc1,7.74%,7.45%,6.1%
O=C(/C=C/c1ccc(Cl)c(Cl)c1)NCCCCCN1CCC(NC(=O)Nc2cc(Cl)ccc2Cl)CC1,9.69%,8.99%,9.67%
COc1ccc(CN2CCC(CNCCc3c(Cl)cccc3Cl)CC2)cc1,7.06%,8.38%,9.64%
O=C(Nc1ccc(-c2nc3cc4ccccc4cc3[nH]2)cc1)c1cccc(Br)c1,3.09%,1.07%,5.72%
COc1ccccc1-n1ccnc1SCC(=O)Nc1cccc(C(F)(F)F)c1,3.36%,1.61%,2.6%
